Tgondii IFNg – T. gondii growth inhibition with IFN-gamma, primary screen, cell-based; actives 3.8% (n = 69,000); AID 1259416, 2018; Toxoplasma gondii growth in IFN-gamma-treated host cells; stronger effect = lower value; activity change, negative = inhibition, % (test concentration not listed); in the data active = activity change below about -70%, passing the limit was not always enough;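 also: host cells are HeLa cells infected with Toxoplasma gondii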
Hits are given with their value; i = inactive. Many of the other results were omitted from the sample, so hits are more common in it than they were.

SMILES	Tgondii IFNg
O=C1CCCN1[C@H]1CN(C(=O)Cc2ccccc2)[C@H]2CCCO[C@@H]12	i
Cn1cc(-c2[nH]c3cc(NC(=O)[C@H](N)C4CCCCC4)cc4c3c2C=NNC4=O)cn1	-78
CC(C)(C)NC[C@H](O)COc1ccccc1C1CCCC1	i
Cc1cc(N2CCCN(Cc3cc(-c4ccccc4)no3)CC2)ccn1	i
COc1ccc(NC(=O)N2CCOCC2)cc1	i
COc1cccc(-c2nc3c(s2)CN(S(=O)(=O)c2c(C)cc(C)cc2C)CC3)c1	-98
COc1nc2c(cc1CN1CCCC1c1ccccn1)C(=O)N(C(C)C)C2 (configuration not stated)	i
CCc1ccc(Nc2nc(C(=O)NCCOC)nc3ccccc23)cc1	i
CCOc1ccc(NC(=O)C(=O)NCCc2csc(-c3ccc(Cl)cc3)n2)cc1	i
Cn1cnc2cc3c(Nc4cccc(Br)c4)ncnc3cc21	i
COc1cccc2c(=O)c3ccccc3oc12	i
CCN1c2cc(C)ccc2-n2cccc2C12CCN(S(=O)(=O)c1ccc(OC)cc1)CC2	-91
COc1ccc(OC)c(C(=O)c2ccc(C(=O)NCC3Cc4cccc(-c5ncccn5)c4O3)cc2)c1 (configuration not stated)	i
Cc1oc(-c2ccc(OC(C)C)cc2)nc1Cn1c(=O)c2cccnc2n(-c2ccccc2)c1=O	i
O=C1C[C@@H](c2ccccc2)Oc2cc(O)cc(O)c21	i
Cc1ccsc1/C=N\NC(=O)c1ccc2c(c1)OCO2	i
COc1ccccc1CNc1nc(-c2nnc(-c3ccc(C)cc3)o2)nc2ccccc12	i
CCN1c2cc(C)ccc2-n2cccc2C12CCN(C(=O)Nc1cccc(C)c1)CC2	i
O=C(NC1CCCCCC1)c1nc(Nc2ccccc2)c2ccccc2n1	-85.1
Cc1nn(CC(=O)Nc2ccc(N3CCOCC3)cc2)c(C)c1Br	i
CCOC(=O)c1nc(Nc2ccc(OC)c(Cl)c2)c2ccccc2n1	-76.9
COc1cccc(N2CCN(C(=O)C3CC4(CCNCC4)CN3)CC2=O)c1 (configuration not stated)	i
CN(C)Cc1cncc2c1CCN(C(=O)c1ccc3c(c1)OCO3)C2	i
CCN1c2cc(C)ccc2-n2cccc2C12CCN(C(=O)Nc1ccc(C)c(C)c1)CC2	-93.0
CN1CC2(CCN(C(=O)c3cn4ccsc4n3)C2)OC1=O (configuration not stated)	i
SMILES	Tgondii IFNg
CCCCC(CC)CN=C(N)NC(N)=NCCCCCCN=C(N)NC(N)=NCC(CC)CCCC (configuration not stated)	-79
Cc1nc2ncccn2c1C(=O)NCc1cnn(-c2cccc(F)c2)c1	i
Cc1cc(C(=O)N2CCCC(c3ccc(Cc4ccc(Cl)cc4)cn3)C2)nc(N(C)C)n1 (configuration not stated)	-89.7
Cc1ccc(-c2nnc(-c3nc(Nc4ccc(F)cc4)c4ccccc4n3)o2)cc1	i
c1cnc(N2CCCC3(CN(Cc4ccoc4)CCO3)C2)cn1 (configuration not stated)	i
CC(=O)Nc1ccc(OC(=O)c2ccccc2O)cc1	i
CCOc1cccc(C2c3[nH]c4ccccc4c3CCN2C(=O)Cc2cccs2)c1 (configuration not stated)	i
C[C@@H]1CN([C@H](C)CO)C(=O)c2ccccc2-c2ccccc2CO[C@H]1CN(C)C(=O)Nc1cccc(C(F)(F)F)c1	i
COc1ccc(C)cc1NC(=O)Cn1ncc2c(N3CCCCCC3)ncnc21	-91
CCOC(=O)[C@@]12CCCN(Cc3ccccn3)C[C@@H]1CN(C(C)C)C2	i
Cc1oncc1C(=O)N1CCCn2cnc(COC(C)C)c2C1	i
COCCN(C)C(=O)c1cnc(-c2noc3cc(N4CCCCC4)ccc23)s1	i
Cc1ccc(Nc2nc(-c3nnc(-c4ccc(F)cc4)o3)nc3ccccc23)cc1	i
CCSc1nc(CC(=O)NCc2nc(C)cc(=O)[nH]2)cs1	i
Cc1nc(-c2ccc(Cl)cc2)sc1CCNC(=O)c1ccccc1	i
CCOc1ccccc1-c1nc(CN(c2ccc(OC)cc2)S(=O)(=O)c2ccc(C)cc2)c(C)o1	i
CN1C(=O)c2cc(NC(=O)Cc3cccs3)ccc2OC[C@H]2O[C@@H](CC(=O)NCC3CCCCC3)CC[C@@H]21	i
C[C@@H](NCCc1ccc(O)cc1)[C@@H](O)c1ccc(O)cc1	i
Cc1cccc(NC(=O)c2nnn(Cc3nc(-c4ccc(OC(C)C)cc4)oc3C)c2C)c1C	-89.1
CCCC(=O)Nc1ccc(-c2nc(-c3cc(C)ccc3C)co2)cc1	i
OCC1(CCc2ccccc2)CCN(c2nccc(N3CCC(O)C3)n2)CC1 (configuration not stated)	i
Cc1cc(C)c2c(CC(=O)NCc3cc(=O)[nH]c(N4CCOCC4)n3)c(C)[nH]c2c1	i
CC(C)c1ccc(NC(=O)CN2C(=O)CCc3cc(S(=O)(=O)N4CCCCC4)ccc32)cc1	-113
Cc1ccoc1C(=O)N1CCOC2CCC1C2Oc1ncccc1F (configuration not stated)	i
CC(C)C(NCc1nc(Cc2ccccc2F)no1)c1ncnn1C (configuration not stated)	i
SMILES	Tgondii IFNg
CN1C[C@@H](NC(=O)c2cccs2)C[C@H]1C(=O)NCCc1ccccc1Cl	i
CCCN(CCC)S(=O)(=O)c1ccc(C(=O)Nc2ccc(F)cc2)cc1	-88
CC(C)c1csc(NC(=O)CCC(=O)N2CC(=O)Nc3ccccc32)n1	i
O=C(CN1C(=O)CCc2cc(S(=O)(=O)N3CCCCC3)ccc21)Nc1ccccc1	i
CCOc1ccc(S(=O)(=O)N2CCc3nc(-c4cccc(OC)c4)sc3C2)cc1	i
O=C(c1cnc[nH]1)N1CCC2(CC(Oc3cccnc3)CO2)C1 (configuration not stated)	i
Cc1cccc(Nc2nc(C(=O)NCc3ccccc3Cl)nc3ccccc23)c1	i
Cc1ccc2c(C)cc3n[nH]c(=S)n3c2c1C	i
O=C(CCC1CCCN(C(=O)c2noc3c2CCCC3)C1)N1CCN(c2ccccn2)CC1 (configuration not stated)	i
Cc1ccc(C(=O)N2CCC(N(C)C)CC2C(=O)O)cc1F (configuration not stated)	i
COc1ccc(NC(=O)c2nnn(Cc3nc(-c4ccc(OC(C)C)cc4)oc3C)c2C)c(OC)c1	i
CCOC(=O)c1nc(N2CCN(C3CCCCC3)CC2)c2ccccc2n1	i
Cc1cccc2cc(CO)c(N3CCC(CO)(Cc4ccccc4)CC3)nc12	-77
CCc1nnsc1C(=O)N1C[C@@H]2[C@@H]3CC[C@@H](C3)[C@@H]2C1	i
CO[C@@H]1CCN(c2ncc(C)cn2)[C@H]1Cc1ccccc1	i
CCOC(=O)c1ccc2c(c1)N(Cc1nc(-c3ccccc3C)oc1C)C(=O)c1ccccc1S2	i
COc1ccc(-n2c(=O)c(C(=O)Nc3ccc(C)cc3C)c(O)c3cccnc32)cc1	i
Cc1nc(-c2ccc(F)cc2)sc1CCNC(=O)COc1ccccc1	i
CCCC(=O)N1CCC(N2CCC(c3ccncc3)CC2)CC1	i
COc1ccc(S(=O)(=O)N2CCc3c(ncnc3N(C)C)C2)c(OC)c1	i
CCOc1ccc(S(=O)(=O)N(C)Cc2nc(-c3ccc(C)cc3)oc2C)cc1	i
COc1ccccc1/C=C/CN1CCNC(C(=O)N2CCCC2)C1 (configuration not stated)	i
O=C(O)c1c2c(nc3ccccc13)CSc1ccc(Cl)cc1-2	i
Cc1ccc(C)c(NC(=O)C(=O)NCCc2sc(-c3ccc(Cl)cc3)nc2C)c1	i

Assay outcomes from PubChem BioAssay.
